Screens: PubChem BioAssay, National Center for Advancing Translational Sciences (NCATS)
Shown are actives, neighbours in structure and some others; about 6.9% of the full set was active somewhere.
KB-V1 MDR tox = KB-V1 MDR subline cytotoxicity | Potency, µM (top dose mostly 46.1 µM), actives largely listed as cytotoxic | AID 1347076 | 400,000 tested, 3.4% active | KB-V1 MDR cells viability, CellTiter-Glo, 72 h; further: potency means the concentration at half of the fitted maximal effect; on the % scale 0 is the no-effect control and ±100 the full control effect; nearly all actives have a fitted effect of over 60% in size
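In this primary screen, KB-V1 cells overexpressing P-gp are incubated with library compounds (lowest to highest concentration) for 72 h at 37 degrees C before a luminescent ATP viability read.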
S-ASM inh = blocks human secretory acid sphingomyelinase; Potency, µM (series often up to 57.5 µM), without a hit: top-dose activity change, negative = inhibition, most hits filed as inhibitors; P17405; 340,000 tested, 0.006% active; placental ASM, HMU-PC fluorogenic substrate, 60 min; AID 504937; further: potency means the concentration at half of the fitted maximal effect
Target sequence (P17405 47-631 limits assumed): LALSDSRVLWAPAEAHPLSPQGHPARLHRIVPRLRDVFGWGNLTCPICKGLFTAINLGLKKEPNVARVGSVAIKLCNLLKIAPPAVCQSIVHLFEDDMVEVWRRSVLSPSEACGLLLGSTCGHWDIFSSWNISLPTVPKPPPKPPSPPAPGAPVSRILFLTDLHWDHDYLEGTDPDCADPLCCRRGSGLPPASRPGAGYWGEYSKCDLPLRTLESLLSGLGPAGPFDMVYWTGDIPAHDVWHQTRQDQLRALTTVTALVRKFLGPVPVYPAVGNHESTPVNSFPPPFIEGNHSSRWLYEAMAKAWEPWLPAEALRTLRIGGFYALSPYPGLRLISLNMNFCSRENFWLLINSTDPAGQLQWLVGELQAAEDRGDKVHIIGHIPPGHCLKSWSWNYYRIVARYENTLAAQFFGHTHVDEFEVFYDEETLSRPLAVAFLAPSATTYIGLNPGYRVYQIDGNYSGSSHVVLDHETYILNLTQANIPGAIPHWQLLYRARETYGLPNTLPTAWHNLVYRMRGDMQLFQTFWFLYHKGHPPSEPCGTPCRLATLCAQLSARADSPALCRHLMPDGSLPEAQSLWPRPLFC
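Steps: dispense placental human ASM, pin compound, wait 10 min at room temperature, add HMU-PC0 substrate at 9 uM final, incubate 60 min at 37 °C, add stop solution raising pH to 10, read fluorescence.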
Giardia kill = Giardia lamblia killing. activity change, % at 7.66 µM, hits read low. 340,000 tested, 0.15% active. Giardia lamblia trophozoite viability; in the data active means activity change below about -80%; inconclusive means between about -30% and that limit;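 further: parasites exposed to compound for two days anaerobically before the ATP read; on the % scale 0 is the no-effect control and ±100 the full control effect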
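Viability, read as ATP luminescence: trophozoites at 100 cells/well, compound added, 48 hrs anaerobic at 37 deg C, then 15-30 min room-temperature development before reading.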
MCF10A rereplic = inducers of DNA re-replication in MCF 10A breast cells | MCF 10A DNA re-replication, Hoechst nuclear intensity, 48 h | Potency, µM (top dose mostly 46.1 µM), for the others: at the highest dose activity, positive = re-replication, usual class: activators | 350,000 tested, 2.9% active; further: potency means the concentration at half of the fitted maximal effect; % of control where 0% means no effect; nearly all actives have a fitted effect of over 50% in size
SW480 rereplic = DNA re-replication induction in SW480 cells; Potency, µM (doses to about 46.1 µM), for inactives: top-dose re-replication activation, actives largely listed as activators; AID 624297; SW480 DNA re-replication, Hoechst DNA content imaging, 48 h; 340,000 tested, 1.8% active; further: potency means the concentration at half of the fitted maximal effect; % of control where 0% means no effect; nearly all actives have a fitted effect of over 55% in size
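250 cells/well; 23 nL cpd via pin tool; 48 hr, 37 C, 5% CO2; Hoechst 40 min; imager read of total nuclear intensity, ex 405/em 500-530 nm.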
KB-3-1 cytotox = KB-3-1 parental cell cytotoxicity; KB-3-1 viability, CellTiter-Glo ATP luminescence, 72 h; Potency, µM (doses to about 46.1 µM), most hits filed as cytotoxic; 400,000 tested, 1.4% active; AID 1347075; further: potency means the concentration at half of the fitted maximal effect; on the % scale 0 is the no-effect control and ±100 the full control effect; nearly all actives have a fitted effect of over 60% in size
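KB-3-1 parental drug-naive adenocarcinoma cells in DMEM/10% FBS, incubated 72 h at 37 C with pin-transferred compounds across a concentration series. Viability by CellTiter-Glo luminescence; concentration-response curves fitted after normalization.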
The depositor's hits bear a star; i = inactive; ? = inconclusive; / = no result given; [ ] = remark or other dose. Unless noted, the call rests on the fitted dose curve; in most records, active means well fitted curve in the direction sought with a large enough effect; inconclusive means small, poorly fitted or top-dose-only effect, or another doubt; inactive means no such curve, though single readings can be large; an effect the other way counts as inactive or inconclusive.

SMILES	KB-V1 MDR tox	S-ASM inh	Giardia kill	MCF10A rereplic	SW480 rereplic	KB-3-1 cytotox
CCOC(=O)c1cc2c(=O)n3ccccc3nc2n(CC2CCCO2)c1=NC(=O)c1ccccc1OCC (configuration not stated)	i	/	/	/	/	i
CC(C)c1ccccc1NC(=O)Cn1c(/C=C/c2ccccc2)nc2ccccc21	?	i	-7	10µM*	9.2µM*	i
O=C(Nc1nc2ccccc2s1)C1CCN(S(=O)(=O)c2cc([N+](=O)[O-])ccc2Cl)CC1	13µM*	-19%	?	3%	?	2.3µM*
CCCCn1c(=O)n(CC2CCC(C(=O)NCCCOC)CC2)c(=O)c2sccc21 (configuration not stated)	i	/	/	/	/	i
NS(=O)(=O)c1ccc(CCNC(=O)CSc2nc3ccccc3c(=O)n2CCN2CCOCC2)cc1	i	4%	-5	4%	-2%	i
CCc1ccc2occ(CC(=O)Nc3c(C(=O)c4ccc(C)cc4)oc4ccccc34)c2c1	i	/	/	/	/	i
CC(NC(=O)COC(=O)c1ccco1)C12CC3CC(CC(C3)C1)C2 (configuration not stated)	/	/	7	/	/	/
Cc1ccccc1NC(=O)c1cc(C(=O)c2cc(Cl)ccc2O)cn(-c2ccccc2C)c1=O	9.2µM*	-1%	-12	23%	/	i
O=C1NC(c2ccc(Br)cc2)Nc2ccccc21 (configuration not stated)	6.5µM*	171%	20	18µM*	?	?
CCOc1ccc(C2=C(C=Nc3c(C)n(C)n(-c4ccccc4)c3=O)C(c3ccc(F)cc3)c3ccccc3O2)cc1 (configuration not stated)	i	-2%	4	9%	15%	i
O=C1NC(c2cccs2)Nc2ccccc21 (configuration not stated)	i	20%	-8	10%	19%	i
COc1ccc(C(C)(C)C)cc1NC(=O)Nc1ccc2c(c1)OCO2	23µM*	-4%	4	?	?	i
COc1ccc(OC)c(NCc2cccn2-c2nnc(N3CCC(C)CC3)s2)c1	/	/	-8	/	/	/
Cc1ccc(C(=O)NCc2ccc(Cl)cc2)cc1S(=O)(=O)N1CCCCC1	18µM*	-2%	3	1%	3%	?
CCN(CCCNC(=O)c1cc(Nc2ccc(OC)cc2OC)nc2ccccc12)c1cccc(C)c1	i	/	/	/	/	i
CCCC(=O)N1CCN(Cc2nc3cc([N+](=O)[O-])ccc3n2C)CC1	i	0%	8	6%	7.3µM*	i
O=C(Nc1ccccc1Br)C1CCC(=O)N1Cc1ccccc1Cl (configuration not stated)	21µM*	0%	17	3%	2%	i
N#C/C(=C\c1ccc(Cl)cc1)c1nc2ccccc2o1	i	/	-6	?	?	i
Cc1c(C(=O)Nc2cccc([N+](=O)[O-])c2)csc1-c1ccccc1	8.2µM*	-1%	-2	?	3%	i
CCn1c(=O)c2cc(C(=O)N3CCN(c4cccc(Cl)c4)CC3)sc2c2ccccc21	i	/	/	/	/	i
CCn1c(C)cc2c(c1=O)C(c1ccccc1)C(C(=O)OC)=C(N)O2 (configuration not stated)	i	27%	-1	16µM*	1%	i
CCc1cc(-c2[nH]ncc2-c2ccc([N+](=O)[O-])cc2)c(O)cc1OC	i	-27%	2	?	26%	i
CCOC(=O)c1[nH]c2ccccc2c1NC(=O)c1ccc(S(=O)(=O)N2CCCCC2)cc1	i	19%	-6	23µM*	6%	i
CCC(CC)C(=O)Nc1cccc(C(=O)NC(C)(C)C)c1	?	1%	-11	1%	0%	i
NC1=NC(c2ccc(F)cc2)n2c(nc3ccccc32)N1 (configuration not stated)	i	2%	-4	26µM*	?	i
Cc1cccc(C)c1NC(=O)CN(C)C(C)C(=O)Nc1ccccc1-c1ccccc1 (configuration not stated)	i	1%	-11	5%	-6%	i
CC(=O)Nc1cc(C(=O)N(C)Cc2ccco2)ccc1Sc1ccc(Cl)cc1	2.9µM*	3%	17	?	-34%	i
